Test results: PubChem BioAssay (NCI)
This is part of a sample that, as a whole, favours compounds with a hit. Of some 79,000 tested, about 15% had one in any assay. Unmarked numbers belong to inactive results. The source made the active and inactive calls. Cut-off read from the data, not from the text of the source: active = growth inhibition above about 70%; inactive = the rest.

What was measured:
[1] = NCI Yeast Anticancer Drug Screen. Data for the rad52 strain (AID 147);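 note: 0% = growth of vehicle-treated control cultures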; conditions: S. cerevisiae rad52 mutant growth inhibition, hits give high values
Procedure, shortened: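 Inhibition of yeast growth, referenced to vehicle controls, was the measured output for a strain with defective DNA damage repair.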

[2] = NCI Yeast Anticancer Drug Screen. Data for the wt1 strain (AID 149);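 note: 0% = growth of vehicle-treated wt1 cultures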; conditions: S. cerevisiae wt1 strain (SPY 50644) growth inhibition, hits give high values
Procedure, shortened: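 wt1 yeast, compound-treated; % growth inhibition vs vehicle control.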

[3] = NCI Yeast Anticancer Drug Screen. Data for the rad50EPP+ strain (AID 151);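 note: 0% = growth of vehicle-treated control cultures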; conditions: S. cerevisiae rad50 mutant strain, hits give high values
Procedure, shortened: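 Genetically defined yeast (rad50EPP+, DNA damage repair alteration) is grown with compound, and inhibition of growth is expressed relative to vehicle-treated controls.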

[4] = NCI Yeast Anticancer Drug Screen. Data for the mgt1 strain (AID 153); conditions: S. cerevisiae mgt1 mutant growth inhibition, hits give high values
Procedure, shortened: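 In the mgt1 strain, test compounds were added and growth inhibition was determined relative to vehicle-treated controls.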

[5] = NCI Yeast Anticancer Drug Screen. Data for the rad50 strain (AID 155);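 note: 0% = growth of vehicle-only cultures of the same strain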; conditions: S. cerevisiae rad50 strain growth inhibition, hits give high values
Procedure, shortened: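 Genetically altered yeast (DNA repair pathway); compound treatment; growth inhibition vs vehicle ctrl.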

[6] = NCI Yeast Anticancer Drug Screen. Data for the mec2-1 strain (AID 157); conditions: S. cerevisiae mec2-1 strain, hits give high values
Procedure, shortened: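 Each compound was tested on mec2-1 yeast, a strain altered in DNA damage repair or cell cycle control. Growth inhibition is reported relative to vehicle.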

[7] = NCI Yeast Anticancer Drug Screen. Data for the sgs1 mgt1 strain (AID 161);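 note: 0% = growth of cultures given vehicle only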; conditions: S. cerevisiae sgs1 mgt1 strain, hits give high values
Procedure, shortened: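 Inhibition of yeast growth, normalised to vehicle-treated controls, is reported for a strain bearing genetic alterations in DNA damage repair.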

[8] = NCI Yeast Anticancer Drug Screen. Data for the CLN2oe strain (AID 163);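 note: 0% = growth of vehicle-only control cultures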; conditions: S. cerevisiae CLN2oe strain, hits give high values
Procedure, shortened: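 First, the altered yeast strain was treated with each compound; second, its growth was measured; finally, inhibition was derived by comparison with vehicle controls.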

[9] = NCI Yeast Anticancer Drug Screen. Data for the bub3 strain (AID 167); conditions: S. cerevisiae bub3 mutant strain, hits give high values
Procedure, shortened: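 Yeast carrying a defined mutation is treated with each compound, and growth is compared with that of vehicle-exposed cells to give inhibition.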

[10] = NCI Yeast Anticancer Drug Screen. Data for the wt2 strain (AID 169);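 note: 0% = growth of vehicle-treated yeast cultures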; conditions: S. cerevisiae wt2 strain growth inhibition, hits give high values
Procedure, shortened: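 The panel's yeast strains carry defined changes in DNA repair or cell cycle genes. Each strain is grown with compound, and growth loss is scored relative to vehicle.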

[11] = NCI Yeast Anticancer Drug Screen. Data for the mlh1 strain (AID 171);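 note: 0% = growth of vehicle-treated control cultures of the same strain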; conditions: S. cerevisiae mlh1 strain growth inhibition, hits give high values
Procedure, shortened: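 Inhibition values reflect reduced yeast growth in the presence of compound, referenced to vehicle controls, using a strain chosen for its alteration in DNA repair or cell cycle control.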

[12] = NCI Yeast Anticancer Drug Screen. Data for the sgs1 strain (AID 173);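 note: 0% = growth of vehicle-only control cultures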; conditions: S. cerevisiae sgs1 mutant, hits give high values
Procedure, shortened: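 Vehicle-treated cultures served as reference for growth inhibition of a yeast strain altered in DNA damage repair or cell cycle control after compound exposure.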

[13] = NCI Yeast Anticancer Drug Screen. Data for the mlh1 rad18 strain (AID 175); conditions: S. cerevisiae mlh1 rad18 strain growth inhibition, hits give high values
Procedure, shortened: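 Inhibition values reflect reduced growth of mutant yeast versus vehicle-treated controls following compound exposure; the mutations affect DNA damage repair.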

[14] = NCI Yeast Anticancer Drug Screen. Data for the rad18 strain (AID 177); conditions: S. cerevisiae rad18 mutant growth inhibition, hits give high values
Procedure, shortened: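 Steps: expose repair-mutant yeast to compound; measure growth; express as inhibition relative to vehicle control.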

[15] = at 5.0 µM (retest, dose inferred, filed as 0.5)
[16] = at 50.0 µM (retest, dose inferred, filed as 5.0)

## C=C1CC(CCCl)(c2ccccc2)OC1=O (stereo not given)
[1]; at 1.2 µM
  growth inhibition: -37%
[1]; at 3.7 µM
  growth inhibition: -25%
[1]; at 11.0 µM
  growth inhibition: 17%
[1]; at 33.0 µM
  growth inhibition: 88% (active)
[1]; at 100.0 µM
  growth inhibition: 99% (active)
[2]; at 1.2 µM
  growth inhibition: -13%
[2]; at 3.7 µM
  growth inhibition: -16%
[2]; at 11.0 µM
  growth inhibition: 25%
[2]; at 33.0 µM
  growth inhibition: 84% (active)
[2]; at 100.0 µM
  growth inhibition: 98% (active)
[3]; at 1.2 µM
  growth inhibition: 0%
[3]; at 3.7 µM
  growth inhibition: 2%
[3]; at 11.0 µM
  growth inhibition: 19%
[3]; at 33.0 µM
  growth inhibition: 48%
[3]; at 100.0 µM
  growth inhibition: 92% (active)
[4]; at 1.2 µM
  growth inhibition: -25%
[4]; at 3.7 µM
  growth inhibition: -3%
[4]; at 11.0 µM
  growth inhibition: 78% (active)
[4]; at 33.0 µM
  growth inhibition: 98% (active)
[4]; at 100.0 µM
  growth inhibition: 99% (active)
[5]; at 1.2 µM
  growth inhibition: 0%
[5]; at 3.7 µM
  growth inhibition: 13%
[5]; [15]
  growth inhibition: 4%
[5]; at 11.0 µM
  growth inhibition: 33%
[5]; at 33.0 µM
  growth inhibition: 91% (active)
[5]; [16]
  growth inhibition: 94% (active)
[5]; at 50.0 µM
  growth inhibition: 92.5% (active)
[5]; at 100.0 µM
  growth inhibition: 98% (active)
[6]; at 1.2 µM
  growth inhibition: -4%
[6]; at 3.7 µM
  growth inhibition: 16%
[6]; [15]
  growth inhibition: 13%
[6]; at 11.0 µM
  growth inhibition: 65%
[6]; at 33.0 µM
  growth inhibition: 93% (active)
[6]; [16]
  growth inhibition: 98% (active)
[6]; at 50.0 µM
  growth inhibition: 93.5% (active)
[6]; at 100.0 µM
  growth inhibition: 99% (active)
[7]; [15]
  growth inhibition: -8%
[7]; [16]
  growth inhibition: 96% (active)
[7]; at 50.0 µM
  growth inhibition: 93.5% (active)
[8]; at 1.2 µM
  growth inhibition: 4%
[8]; at 3.7 µM
  growth inhibition: 7%
[8]; at 11.0 µM
  growth inhibition: 24%
[8]; at 33.0 µM
  growth inhibition: 85% (active)
[8]; at 100.0 µM
  growth inhibition: 98% (active)
[9]; at 1.2 µM
  growth inhibition: -6%
[9]; at 3.7 µM
  growth inhibition: 37%
[9]; [15]
  growth inhibition: 37%
[9]; at 11.0 µM
  growth inhibition: 76% (active)
[9]; at 33.0 µM
  growth inhibition: 96% (active)
[9]; [16]
  growth inhibition: 98% (active)
[9]; at 50.0 µM
  growth inhibition: 92.4% (active)
[9]; at 100.0 µM
  growth inhibition: 99% (active)
[10]; at 1.2 µM
  growth inhibition: -22%
[10]; at 3.7 µM
  growth inhibition: -20%
[10]; at 11.0 µM
  growth inhibition: 38%
[10]; at 33.0 µM
  growth inhibition: 95% (active)
[10]; at 100.0 µM
  growth inhibition: 95% (active)
[11]; at 1.2 µM
  growth inhibition: 21%
[11]; at 3.7 µM
  growth inhibition: 35%
[11]; at 11.0 µM
  growth inhibition: 82% (active)
[11]; at 33.0 µM
  growth inhibition: 97% (active)
[11]; at 100.0 µM
  growth inhibition: 99% (active)
[12]; at 1.2 µM
  growth inhibition: 4%
[12]; at 3.7 µM
  growth inhibition: 2%
[12]; at 11.0 µM
  growth inhibition: 59%
[12]; at 33.0 µM
  growth inhibition: 96% (active)
[12]; at 100.0 µM
  growth inhibition: 99% (active)
[13]; [15]
  growth inhibition: 22%
[13]; [16]
  growth inhibition: 98% (active)
[13]; at 50.0 µM
  growth inhibition: 91.2% (active)
[14]; at 1.2 µM
  growth inhibition: 0%
[14]; at 3.7 µM
  growth inhibition: 13%
[14]; at 11.0 µM
  growth inhibition: 61%
[14]; at 33.0 µM
  growth inhibition: 94% (active)
[14]; at 100.0 µM
  growth inhibition: 99% (active)
